According to PubChem BioAssay (Tox21):
Where “and” joins values, the source holds several entries; their conditions need not be identical. Identical values can stand only once. Records with an inconclusive call do not appear. Calls of active or inactive are those of the source. Unless noted, calls follow the shape of the dose curve; as a rule, active = well fitted curve in the direction sought with a large enough effect in the repeat runs; inconclusive = weak or mixed curves; inactive = no such curve, though single readings can be large; an effect the other way counts as inactive or inconclusive.

Columns and labels:
[1] = qHTS assay to identify small molecule agonists of the constitutive androstane receptor (CAR) signaling pathway - cell viability counter screen (AID 1224836); also: nearly all actives have a fitted effect of over 45% in size; also: potency is read from the fitted curve at half-maximal effect; as to viability change, negative = cytotoxic: series mostly up to about 92 µM
Procedure, shortened: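 Using CellTiter-Fluor, viability of HepG2 cells harbouring hCAR and CYP2B6-2.2kb was measured following 23 h incubation with a 15-concentration compound series plus PK11195 (0.75 uM final).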

[2] = qHTS assay to identify small molecule antagonists of the constitutive androstane receptor (CAR) signaling pathway - cell viability counter screen (AID 1224837); also: nearly all actives have a fitted effect of over 45% in size; also: potency is read from the fitted curve at half-maximal effect; as to activity change, negative = cytotoxicity: series mostly up to about 92 µM
Procedure, shortened: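 Counter screen run in HepG2-CYP2B6-hCAR cells: 4 hr settle, compound titration (15 concentrations) with 50 nM CITCO, 23 hr at 37 C/5% CO2, CellTiter-Fluor fluorescence.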

[3] = biological target: Nuclear receptor subfamily 1 group I member 3 (Homo sapiens) (UniProt Q14994); assay: qHTS assay to identify small molecule antagonists of the constitutive androstane receptor (CAR) signaling pathway (AID 1224838);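 also: HepG2 cells stably expressing hCAR with CYP2B6 luciferase reporter stimulated by CITCO; nearly all actives have a fitted effect of over 40% in size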; also: potency is read from the fitted curve at half-maximal effect
Procedure, shortened: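 Cell line: HepG2 double-stable for hCAR and CYP2B6-2.2kb reporter. Agonist: CITCO, 50 nM final. Compounds: 15 concentrations, 24 h, 37 C. Detection: ONE-Glo luminescence.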

[4] = biological target: Nuclear receptor subfamily 1 group I member 3 (Homo sapiens) (UniProt Q14994); assay: qHTS assay to identify small molecule agonists of the constitutive androstane receptor (CAR) signaling pathway (AID 1224839); also: nearly all actives have a fitted effect of over 15% in size; also: potency is read from the fitted curve at half-maximal effect;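 as to activation: HepG2 cells stably carrying human CAR and a CYP2B6 luciferase reporter; series mostly up to about 92 µM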
Procedure, shortened: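 Double-stable HepG2 cells (hCAR, CYP2B6-2.2kb) seeded 4 h before compound addition. Exposure 24 h with 0.75 uM PK11195 final. Luciferase detected by ONE-Glo.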

[5] = qHTS assay to identify small molecule antagonists of the estrogen related receptor signaling pathway with the pleiotropic PPARgamma coactivator (PGC) from Tox21 10K library - cell viability counter screen (AID 1224840; active = well fitted cell-killing curve with a large enough effect in the repeat runs, not every such curve was filed as active; also: nearly all actives have a fitted effect of over 40% in size; also: potency is read from the fitted curve at half-maximal effect)
Procedure, shortened: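 Following seeding of 2,000 PGC/ERR cells/well and 6 hours' incubation, test compounds were delivered in DMSO. The plates then sat 17.5 hours at 37 C before a fluorogenic live-cell protease reagent (CellTiter-Fluor) was read after 30 min.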

[6] = qHTS assay to identify small molecule antagonists of the estrogen related receptor signaling pathway with the pleiotropic PPARgamma coactivator (PGC) from Tox21 10K library (AID 1224841; call rule not given here; also: actives are mostly falling curves and most rising ones were filed inactive; nearly all actives have a fitted effect of over 50% in size; also: potency is read from the fitted curve at half-maximal effect; as to activity, negative = inhibition: series mostly up to about 92 µM)
Procedure, shortened: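 qHTS antagonist format: PGC/ERR cells, 2k/well, compound in DMSO by pin transfer after 6 h attachment, 18 h treatment at 37 C, One-Glo luminescence read at 30 min.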

[7] = biological target: Thyrotropin receptor (Homo sapiens) (UniProt P16473); assay: qHTS assay to identify small molecule agonists of the thyroid stimulating hormone receptor (TSHR) signaling pathway (AID 1224843; calls by dose curve; also: nearly all actives have a fitted effect of over 45% in size)
Procedure, shortened: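 Steps: seed 800 TSHR-HEK293 cells per well; add test compound and hold 30 min at ambient temperature; dispense cAMP-d2 then anti-cAMP cryptate; incubate 1 h at ambient; measure fluorescence intensity.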

[8] = qHTS assay to identify small molecule agonists of the hypoxia (HIF-1) signaling pathway - cell viability counter screen (AID 1224844; calls by dose curve; also: nearly all actives have a fitted effect of over 50% in size; also: potency is read from the fitted curve at half-maximal effect)
Procedure, shortened: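 Cells (HRE-bla ME-180, 2,000 per well) sat 5 hrs at 37C, got compound for 17 hrs, were read for CCF4-AM FRET, and were finally lysed with CellTiter-Glo for a 30 min room-temperature luminescence read.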

[9] = qHTS assay to identify small molecule agonists of the estrogen related receptor signaling pathway with the pleiotropic PPARgamma coactivator (PGC) from Tox21 10K library (AID 1224842); also: nearly all actives have a fitted effect of over 15% in size
Procedure, shortened: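 PGC/ERR reporter cell line, 2,000 cells per well, incubated 6 h at 37 C before 23 nL compound in DMSO was added. After 18 h at 37 C, One-Glo luminescence read following 30 min at room temperature.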

[10] = qHTS assay to identify small molecule agonists of H2AX (AID 1224845; active = well fitted activation curve with a large enough effect in the signal ratio in the repeat runs, not every such curve was filed as active; the % refers to the signal ratio; also: potency is read from the fitted curve at half-maximal effect)
Procedure, shortened: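 Wild-type CHO-K1 cells, plated overnight, exposed 3hr at 37C to 15 concentrations (0.76% DMSO final). Lysed, then HTRF anti-pH2AX (S139) cryptate and anti-H2AX-d2 antibodies, 24 hr room temperature; 665/620 nm emission read.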
% is scaled to controls: 0 for no effect and ±100 for the full control effect.

Thyrotropin receptor (Homo sapiens), sequence (P16473 whole entry, looked up): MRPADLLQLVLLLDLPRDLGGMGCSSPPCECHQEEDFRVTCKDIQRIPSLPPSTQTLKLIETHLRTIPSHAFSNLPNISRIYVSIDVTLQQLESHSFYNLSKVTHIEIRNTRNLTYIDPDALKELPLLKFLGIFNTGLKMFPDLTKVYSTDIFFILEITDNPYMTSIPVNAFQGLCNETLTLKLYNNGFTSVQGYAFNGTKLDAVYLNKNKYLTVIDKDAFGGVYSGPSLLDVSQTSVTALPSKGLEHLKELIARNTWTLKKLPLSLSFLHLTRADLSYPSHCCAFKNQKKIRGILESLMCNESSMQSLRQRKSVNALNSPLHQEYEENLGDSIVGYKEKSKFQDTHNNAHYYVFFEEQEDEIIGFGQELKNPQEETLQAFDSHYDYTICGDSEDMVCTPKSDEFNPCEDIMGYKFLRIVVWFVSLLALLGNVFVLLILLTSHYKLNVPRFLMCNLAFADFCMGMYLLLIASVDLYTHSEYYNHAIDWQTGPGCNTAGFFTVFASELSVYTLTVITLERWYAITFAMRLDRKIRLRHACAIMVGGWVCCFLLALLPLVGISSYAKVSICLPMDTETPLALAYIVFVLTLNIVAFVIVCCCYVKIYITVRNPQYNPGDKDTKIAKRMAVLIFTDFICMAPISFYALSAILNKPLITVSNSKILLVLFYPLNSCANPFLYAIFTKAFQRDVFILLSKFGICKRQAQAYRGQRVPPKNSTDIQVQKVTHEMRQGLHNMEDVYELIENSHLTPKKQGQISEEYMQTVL
Nuclear receptor subfamily 1 group I member 3 (Homo sapiens), sequence (Q14994 whole entry, looked up): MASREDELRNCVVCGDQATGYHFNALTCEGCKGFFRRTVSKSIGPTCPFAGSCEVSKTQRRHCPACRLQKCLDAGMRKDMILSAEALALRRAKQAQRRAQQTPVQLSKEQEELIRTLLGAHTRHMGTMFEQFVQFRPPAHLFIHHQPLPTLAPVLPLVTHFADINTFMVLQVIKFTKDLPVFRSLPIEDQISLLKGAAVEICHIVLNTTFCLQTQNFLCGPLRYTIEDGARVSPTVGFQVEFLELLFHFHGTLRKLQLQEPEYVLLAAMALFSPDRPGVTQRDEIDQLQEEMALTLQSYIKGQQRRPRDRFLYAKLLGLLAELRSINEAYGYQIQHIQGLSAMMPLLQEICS

Oc1ccc(-c2ccc(O)cc2)cc1
active: Potency [4] 17.3 µM | Potency [8] 49.3 µM
inactive: Potency [1] | Potency [2] | Potency [3] | Potency [5] | Potency [6] | Potency [7]

CC(=O)Oc1ccc(C2(c3ccc(OC(C)=O)cc3)C(=O)Nc3ccccc32)cc1
inactive: Potency [1] | Potency [2] | Potency [4] | Potency [5] | Potency [6] | Potency [7]
active: Potency [3] 0.168 µM

CC(C)c1ccccc1N
inactive: Potency [1] | Potency [2] | Potency [3] | Potency [4] | Potency [5] | Potency [6] | Potency [9] | Potency [7] | Potency [8] | Potency [10]

C[C@@]12C(=O)OC(=O)[C@]1(C)C1CCC2O1
active: Potency [1] 1.68 µM | Potency [2] 1.33 µM | Potency [3] 0.668 µM
inactive: Potency [4]

C=CC(=O)OCCC#N
inactive: Potency [1] | Potency [2] | Potency [3] | Potency [4] | Potency [5] | Potency [6] | Potency [7] | Potency [8]

NCCCCCCNCCCCCCN
inactive: Potency [1] | Potency [2] | Potency [3] | Potency [4] | Potency [5] | Potency [6] | Potency [9]

CC(C)(c1cc(Br)c(O)c(Br)c1)c1cc(Br)c(O)c(Br)c1
active: Potency [8] 54.8 µM and 48.9 µM | Potency [10] 113 µM
inactive: Potency [1] | Potency [2] | Potency [3] | Potency [4] | Potency [5] | Potency [6] | Potency [9] | Potency [7]

c1ccc(Nc2cccc3ccccc23)cc1
active: Potency [4] 61.9 µM and 61.1 µM
inactive: Potency [1] | Potency [2] | Potency [3] | Potency [5] | Potency [6] | Potency [8]

CCCCCCOc1cc(C)c(O)c(C)c1C
inactive: Potency [1] | Potency [2] | Potency [3] | Potency [6] | Potency [9]
active: Potency [4] 49.2 µM | Potency [5] 55.1 µM

CC1(C)C(=O)N(Br)C(=O)N1Br
inactive: Potency [1] | Potency [2] | Potency [3] | Potency [4] | Potency [5] | Potency [6] | Potency [9] | Potency [7] | Potency [8] | Potency [10]

CN1CCN(C2Cc3ccccc3Sc3ccc(Cl)cc32)CC1 (stereo unspecified)
active: Potency [8] 23.9 µM
inactive: Potency [1] | Potency [2] | Potency [3] | Potency [4] | Potency [5] | Potency [6] | Potency [7]

CCCCCCCC/C=C/CCCOC(C)=O
inactive: Potency [1] | Potency [2] | Potency [3] | Potency [4] | Potency [5] | Potency [6] | Potency [9] | Potency [7] | Potency [8] | Potency [10]

C=C(C)CCCC
inactive: Potency [1] | Potency [2] | Potency [3] | Potency [4] | Potency [5] | Potency [9] | Potency [7] | Potency [8] | Potency [10]

c1cc[nH]c1
inactive: Potency [1] | Potency [2] | Potency [3] | Potency [4] | Potency [5] | Potency [6] | Potency [7] | Potency [8] | Potency [10]

Cc1ccc2ccc3cccc4ccc1c2c34
active: Potency [4] 30.6 µM
inactive: Potency [1] | Potency [2] | Potency [3] | Potency [5] | Potency [6] | Potency [7] | Potency [8] | Potency [10]

C=CC(=C)CC/C=C(\C)CCC=C(C)C
inactive: viability change, negative = cytotoxic [1] 4.77% [at 19 µM] | activity change, negative = cytotoxicity [2] -2.25% [at 19 µM] | activity, negative = inhibition [3] 8.18% [at 19 µM] | activation [4] 4.39% [at 19 µM] | viability change, negative = cytotoxic [5] -0.28% [at 19 µM] | activity, negative = inhibition [6] 0% [at 19 µM] | activation [7] -0.893% [at 19 µM] | activity change, negative = cytotoxicity [8] 1.43% [at 15.8 µM] | activation (H2AX phosphorylation) [10] -0.467% [at 31.6 µM]

CCC1CCCCC1
inactive: Potency [1] | Potency [2] | Potency [3] | Potency [4] | Potency [5] | Potency [9] | Potency [7] | Potency [10]

CS(C)(=O)=O
inactive: Potency [1] | Potency [2] | Potency [3] | Potency [4] | Potency [5] | Potency [9] | Potency [7] | Potency [8] | Potency [10]

O=Nc1ccc(NO)cc1
inactive: Potency [1] | Potency [2] | Potency [3] | Potency [4] | Potency [5] | Potency [6] | Potency [8]

COc1cccc(CCc2ccccc2OCC(CN(C)C)OC(=O)CCC(=O)O)c1 (stereo unspecified)
active: Potency [8] 19 µM
inactive: Potency [1] | Potency [2] | Potency [3] | Potency [4] | Potency [5] | Potency [6] | Potency [9] | Potency [7] | Potency [10]

O=C1C=CC(=O)N1c1ccccc1
inactive: Potency [4] | Potency [9]
active: Potency [1] 54.5 µM | Potency [2] 27.3 µM | Potency [3] 27.3 µM | Potency [5] 30.6 µM | Potency [6] 54.5 µM | Potency [8] 21.9 µM

CCN(CC)c1ccc(N)cc1
active: Potency [1] 31.5 µM | Potency [2] 28.1 µM | Potency [3] 62.8 µM | Potency [4] 7.05 µM | Potency [5] 25 µM | Potency [6] 2.5 µM
inactive: Potency [9] | Potency [8]

CCOCOCC
inactive: Potency [1] | Potency [2] | Potency [3] | Potency [4] | Potency [5] | Potency [6] | Potency [7] | Potency [8]

Cc1cccc(N(C)C)c1
inactive: Potency [1] | Potency [2] | Potency [3] | Potency [4] | Potency [5] | Potency [6] | Potency [9] | Potency [7] | Potency [8]

CCCCOCC
inactive: Potency [1] | Potency [2] | Potency [3] | Potency [4] | Potency [5] | Potency [6] | Potency [7]
